Hit rate of the full screen: of about 50,000 compounds, about 800 (1.6%) showed an effect of 50% or more. Shown is part of a subset that was picked to be rich in strong results.

Chain of Bcl-2-like protein 10 (Homo sapiens) (Q9HD36 whole entry, looked up): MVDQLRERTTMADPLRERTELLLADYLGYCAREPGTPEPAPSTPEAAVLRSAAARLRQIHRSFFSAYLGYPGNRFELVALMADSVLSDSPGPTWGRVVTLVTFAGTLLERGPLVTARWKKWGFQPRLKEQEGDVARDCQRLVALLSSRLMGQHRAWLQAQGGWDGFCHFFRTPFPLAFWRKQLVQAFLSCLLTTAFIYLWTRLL

The experiment concerns the target Bcl-2-like protein 10 (Homo sapiens) (UniProt Q9HD36). Description: TR3 peptide-Bcl-B binding displacers, biochemical primary FP assay, phenotype converters (AID 1240).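 Further: 0% = Bcl-B with tracer peptide and DMSO and 100% = tracer peptide lacking Bcl-B.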 Particulars: GST-Bcl-B / FITC-TR3 peptide fluorescence polarization; stronger effect = higher value; compound at 3.75 mg/L.
For `O=C1CC(c2ccccc2)CC(O)=C1C=Nc1ccc(F)cc1` (stereo unspecified), the displacement is -1.2%. Regarding `Clc1ccc(OCCCN2CCCCC2)cc1`, the displacement is -10%. Consider `Cc1cccc(OCCOc2ccccc2/C=C2/SC(=S)N(C)C2=O)c1`, for which the displacement stood at -0.4%.

Take `N#C/C(=C/c1ccc(F)cc1)C(=O)Nc1cccc(Br)c1`: the displacement was -19.5%. As to `CCn1c(O)c(/C=N/N=C/c2ccccc2)c2ccc(C3=NNC(=O)CC3)cc21`, the displacement turned out to be 119%.

For `COc1cc(NC(=O)c2ccc(-c3ccc(Cl)cc3)o2)ccc1NC(=O)c1ccco1`, the displacement stood at -6.5%. With `CCOC(=O)CSc1nnc2c3ccccc3n(CC)c2n1`, the displacement was -10.4%. Then `CCOC(=O)c1c(-c2ccccc2)oc2cc(Br)c(OC(=O)c3ccco3)cc12`, with 8.8%. On to `CCOc1cc(C2/C(=C(\O)c3ccc(C)cc3)C(=O)C(=O)N2c2nncs2)ccc1O` (stereo unspecified), for which the displacement amounted to 8.3%. The value for `COc1ccc(N2C(=O)NC(=O)/C(=C/c3ccc(OCc4ccccc4F)cc3)C2=O)cc1` was 63.1%; that for `NC1=NC(=O)/C(=C\c2ccc(-c3ccc([N+](=O)[O-])cc3)o2)S1` was 3.2%. Then `O=C(NN1C(=O)/C(=C/c2ccc(O)c(O)c2)SC1=S)c1ccccc1Br`, with 73%; and `O=c1oc(-c2ccco2)nc2ccccc12`, with 15.9%.

Regarding `Cc1ccc(-c2cc3nc4c(c(=O)n3[nH]2)SCC4)cc1`, the displacement was -4.6%. Take `N#C/C(=C(/O)C(Cl)(Cl)Cl)c1nc2ccccc2[nH]1`: the displacement was -5.5%.

For `CCOc1cc(C=C2C(=O)NC(=O)NC2=O)ccc1OCc1ccccc1`, the displacement was 33.7%. As to `CCn1cc(/C=C2\C(=O)NC(=O)N(c3ccccc3)C2=O)c2ccccc21`, the displacement was 25.2%. `N#C/C(=C\c1ccc(-c2ccccc2)o1)C(=O)Nc1ccc(C#N)cc1`: the displacement stood at 168%.

On to `CCOC(=O)C1=C(O)/C(=C/c2ccc(Cl)cc2)SC1=Nc1ccc(OC)cc1`, for which the displacement turned out to be 3.1%. The value for `N#C/C(=N\Nc1ccccc1)c1nc(-c2ccc(F)cc2)cs1` was 127%; that for `O=C(C1=C(O)C(=O)N(c2nncs2)C1c1cccc([N+](=O)[O-])c1)c1cccs1` (stereo unspecified) was 7.1%. As for `O=C1CNC(=O)c2c(ncn2Cc2ccccc2)N1`, the displacement stood at -13.2%. The value for `CC(C)(C)c1csc(N/N=C/c2ccccn2)n1` was -6.6%; that for `O=C(Nc1ccc(-c2nc3ncccc3o2)cc1)c1ccc(Br)o1` was -1.9%; that for `O=C(O)CCC(=O)Nc1ccc(F)cc1` was -7.3%. On to `Cc1c(-c2nc(-c3ccncc3)no2)cccc1[N+](=O)[O-]`, for which the displacement turned out to be 0.7%.

For the compound `COc1ccccc1N1C(=O)c2ccc3c4c(ccc(c24)C1=O)CC3`, the displacement amounted to 13.4%. With `COc1ccccc1N1C(=O)NC(=O)/C(=C\c2cc3ccccc3n2C)C1=O`, the displacement worked out at 165%. Then `O=C(Nc1ccc(I)cc1)c1ccc(Cl)cc1Cl`, with 6.9%. On to `Cc1ccc(OCC(=O)N/N=C\c2ccc(-c3ccc([N+](=O)[O-])cc3)o2)cc1`, for which the displacement is 116%. Take `COc1ccc(C2CC(=O)C3=C(C2)Nc2ccccc2NC3c2cc(C)ccc2C)cc1` (stereo unspecified): the displacement was -3.7%. Then `COc1ccc(/C=C2/SC(N)=NC2=O)c(OC)c1`, with -3.2%; and `COCCNC(=O)c1nn2c(C(F)(F)F)cc(-c3ccc(OC)c(OC)c3)nc2c1Cl`, with 155%. Regarding `CC1(C)Oc2ccc3ccc(=O)oc3c2/C(=C/N2CCOCC2)C1=O`, the displacement turned out to be -5.9%. On to `Cc1cccn2c(=O)c(C=O)c(N3CCCCC3)nc12`, for which the displacement is 3.9%. For the compound `COc1cc(C=Nc2c(C)n(C)n(-c3ccccc3)c2=O)c([N+](=O)[O-])cc1OC`, the displacement turned out to be 130%.

In the case of `O=c1oc2c(CN3CCOCC3)c(O)ccc2cc1-c1nc2ccccc2s1`, the displacement worked out at 118%.

For the compound `O=C(Nc1ccccc1Cl)c1ccc2ccccc2n1`, the displacement was 1%. As to `COc1ccc(Br)cc1/C=C\C(=O)Nc1ccc([N+](=O)[O-])cc1OC`, the displacement is 4.8%. Regarding `Cc1ccc(-c2noc(-c3cccc([N+](=O)[O-])c3C)n2)cc1`, the displacement amounted to 6.9%. Consider `CCN(CC)c1ccc(C=C(C(C)=O)C(C)=O)c(OC(C)=O)c1`, for which the displacement was 48.6%. On to `O=C1/C(=C/c2cn(-c3ccccc3)nc2-c2ccco2)SC(=S)N1C1CCS(=O)(=O)C1` (stereo unspecified), for which the displacement turned out to be 11.2%. For `CCOc1ccccc1/C=C/C(=O)c1cccs1`, the displacement stood at -11.9%. Then `COC(=O)CCN1C(=O)/C(=C\c2ccc(C)cc2)SC1=S`, with 0.6%; and `COc1ccc(/C=C(\C#N)c2nc3ccccc3[nH]2)cc1OC`, with 11%. Take `COC1=C(c2ccccc2)C(=O)c2ccccc2C1=O`: the displacement was -8.5%. In the case of `O=C1c2c(Cl)ccc(Cl)c2C(=O)N1c1ccccc1O`, the displacement is 9.8%.

`COc1ccc(OC)c2c1C(=O)c1ccccc1C2=O`: the displacement is 101%. On to `C=CCN1C(=O)/C(=C\c2ccc(O)cc2)C(=O)NC1=S`, for which the displacement turned out to be -14.8%. As for `Cc1cccc(NC(=O)C2C(C(=O)O)C3C=CC2C32CC2)c1` (stereo unspecified), the displacement is -1.1%. Then `COc1ccc(Cl)cc1N(CC(=O)N1CCCCC1)S(=O)(=O)c1ccc(C)c([N+](=O)[O-])c1`, with 2.3%; and `CN1CCN(c2c([N+](=O)[O-])c(=O)n(C)c3ccccc23)CC1`, with -4.8%.

With `O=c1/c(=C/c2cccs2)sc2nc3ccccc3n12`, the displacement worked out at 7.2%. Then `COc1ccc(/C=C/C(=O)/C=C/c2ccc(N(C)C)cc2)cc1`, with -3%. The value for `Cc1ccc2[nH]c(C)c(CN(C)Cc3ccccc3)c(=O)c2c1` was -15.8%; that for `Cc1ccc(/C=C(\C#N)c2nc(-c3ccc(C)c(C)c3)cs2)o1` was -25.1%. Then `Brc1ccc(Nc2nc(-c3ccncc3)nc3ccccc23)cc1`, with 44.4%; and `CN1CCN(CCCOc2ccc(Br)cc2)CC1`, with -8.4%; and `COc1ccc(CN2CCN(C3CCN(Cc4ccccc4)CC3)CC2)cc1Br`, with -9.1%. For `O=C(C1=C(O)C(=O)N(c2nncs2)C1c1ccc(F)cc1)c1cccs1` (stereo unspecified), the displacement came to 109%.

On to `COc1cc(/C=C2/SC(=S)N(Cc3ccccc3)C2=O)cc(Cl)c1OCc1ccccc1`, for which the displacement is 12.4%.

The record behind these values is PubChem BioAssay AID1240 (Sanford-Burnham Center for Chemical Genomics, 2008).
